Data: PubChem BioAssay (NCATS)
Unmarked numbers belong to inactive results. Inconclusive results are not listed. Calls of active or inactive are those of the source. Unless noted, calls follow the shape of the dose curve; as a rule, active = well fitted curve in the direction sought with a large enough effect; inconclusive = small, poorly fitted or top-dose-only effect, or another doubt; inactive = no such curve, though single readings can be large; an effect the other way counts as inactive or inconclusive.

Assays:
[1] = target: Lysosomal acid glucosylceramidase (Homo sapiens) (UniProt P04062); experiment: Glucocerebrosidase-p2 (AID 348; in the data active = potency below about 10 µM; also: potency is read from the fitted curve at half-maximal effect); conditions: purified GBA, blue fluorogenic substrate, 40 min
Summary of the method: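 Compounds titrated from 0.6 nM upwards against 0.2 nM enzyme in pH 5.9 citric acid/KH2PO4, taurocholate, tween-20; blue fluorogenic substrate 80 uM, 40 min room temperature, stopped and read Ex 365/Em 440 for AC50.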

[2] = target: Cytochrome P450 1A2 (Homo sapiens) (UniProt P05177); experiment: p450-cyp1a2 (AID 410; calls by dose curve; also: potency is read from the fitted curve at half-maximal effect); conditions: recombinant CYP1A2, luciferin-ME demethylation, luminescence; series mostly up to 57 µM
Summary of the method: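 Human CYP1A2 (20nM) demethylated Luciferin-ME at its Km (100uM) in 100mM KPO4. After 10 min compound preincubation, NADPH regeneration ran the reaction 60 min at room temperature. Luciferin was read by luminescence, normalized to 57 uM furafylline.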

[3] = target: Glucocorticoid receptor (Homo sapiens) (UniProt P04150); experiment: GR-GFP Redistribution (AID 450;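 active = compounds whose dose series gives a full or clear partial fitted curve of increased nuclear translocation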; also: potency is read from the fitted curve at half-maximal effect); conditions: U2OS GR-GFP nuclear translocation, laser cytometry, 2 h
[4] = target: Glucocorticoid receptor (Homo sapiens) (UniProt P04150); experiment: GR-EFC Redistribution (AID 451; calls by dose curve; also: potency is read from the fitted curve at half-maximal effect); conditions: CHO-K1 GR-EFC translocation, beta-gal luminescence, 2 h
Summary of the method: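 CHO-K1 cells stably expressing nuclear-localized β-gal enzyme acceptor and GR fused C-terminally to the enzyme donor fragment; ligand-driven nuclear translocation restores β-gal by complementation. Compounds titrated up to 46 uM final, 2 h at 37 °C; luminescence read.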

[5] = target: Mitogen-activated protein kinase 10 (Mus musculus) (UniProt Q61831); experiment: JNK3 AlphaScreen Assay (AID 530; active = well fitted curve in either direction with a large enough effect, not every such curve was filed as active;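 also: kinase came from lysate of stimulated human HepG2 cells; signal reports phosphorylation of biotinylated GST-cJun 1-79 at Ser73 with 10 µM ATP; % is scaled to controls: 0 for no effect and ±100 for the full control effect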); conditions: JNK3 lysate, c-Jun phosphorylation; series mostly up to 57.1 µM
Summary of the method: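 JNK3 came from HepG2 lysates pre-activated with IL-1beta and TNF-alpha and phosphorylated biotinylated GST-cJun (1-79) at 10 uM ATP, pH 7.6, room temperature. Compounds were titrated. AlphaScreen signal used anti-phospho-cJun (Ser73) antibody.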

[6] = target: 3',5'-cyclic-AMP phosphodiesterase 4B (Homo sapiens) (UniProt Q07343); experiment: qHTS Assay for Inhibitors of PDE-IV (AID 607; active = well fitted activation curve with a large enough effect in the main read-out, with a control signal flat, not every such curve was filed as active; also: potency is read from the fitted curve at half-maximal effect); conditions: HEK293 ACTOne CNG channel cells, membrane potential fluorescence; series mostly up to 22.9 µM
Summary of the method: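 ACTOne HEK293 cells carry a modified cAMP-gated CNG channel and express endogenous PDE4; plated 1000 cells/well, compounds up to 22.9 uM final. Membrane-potential dye fluorescence (ex 535/em 590) was read; parental cells received 10 uM forskolin + 100 uM RO 20-1724.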

[7] = qHTS Assay for Identification of Small Molecule Agonists for Hypoxia Response Element Signaling Pathway (AID 914; active = well fitted activation curve with a large enough effect in the signal ratio, with a control signal flat, not every such curve was filed as active; the % refers to the signal ratio; also: potency is read from the fitted curve at half-maximal effect); conditions: ME-180 HRE-bla reporter, beta-lactamase ratio, CoCl2, 17 h; activation: stronger effect = higher value
Summary of the method: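 Positive modulation of EC50 CoCl2-induced hypoxia response element signaling is measured in ME-180 cells with a beta-lactamase reporter. Compounds are titrated, incubation runs 17 hours, and %Activity derives from the blue/green ratio.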

[8] = target: Dual specificity protein kinase CLK4 (Homo sapiens) (UniProt Q9HAZ1); experiment: qHTS Assay for Inhibitors of CDC-like Kinase 4 (Kinase-Glo Assay) (AID 1770); conditions: recombinant Clk4, Kinase-Glo ATP depletion luminescence; series mostly up to 66.7 µM; also: nearly all actives have a fitted effect of over 65% in size; also: potency is read from the fitted curve at half-maximal effect
Summary of the method: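 25 nM Clk4 with 100 uM RS repeat peptide and 1 uM ATP (final) in Tris pH7.5, 10 mM MgCl2, 4.5 h at room temperature. Remaining ATP measured by Kinase-Glo luciferase luminescence.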

[9] = target: Dual specificity protein kinase CLK4 (Homo sapiens) (UniProt Q9HAZ1); experiment: qHTS Assay for Inhibitors of CDC-like Kinase 4 (ADP-Glo Assay) (AID 1771); conditions: recombinant CLK4, ADP-Glo luminescence; series mostly up to 80 µM; also: nearly all actives have a fitted effect of over 70% in size; also: potency is read from the fitted curve at half-maximal effect
Summary of the method: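 Clk4 (25 nM) was incubated 1 hr at room temperature with 100 uM RS repeat peptide and 1 uM ATP in buffer with 2 mM MgCl2, 0.5 mM EGTA, 2.5 mM DTT. ADP formed was quantified by ADP-Glo luminescence.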

[10] = target: Ubiquitin carboxyl-terminal hydrolase 1 (Homo sapiens) (UniProt O94782); experiment: Inhibitors of USP1/UAF1: Pilot qHTS (AID 504865); conditions: purified USP1/UAF1, Ub-rhodamine cleavage fluorescence; series mostly up to 54.9 µM; also: nearly all actives have a fitted effect of over 35% in size; also: potency is read from the fitted curve at half-maximal effect
Summary of the method: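 USP1/UAF1 complex at 1 nM preincubated 15 min at room temperature with compound, then Ub-Rho substrate added at 150 nM final. Fluorescence (480/540 nm) read kinetically in 50 mM HEPES pH 7.8, 0.5 mM EDTA, 1 mM TCEP, 0.1 mg/ml BSA, 0.01% Tween-20.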

[11] = Primary qHTS for small molecule stabilizers of the endoplasmic reticulum resident proteome: Secreted ER Calcium Modulated Protein (SERCaMP) assay (AID 1508630); conditions: SH-SY5Y GLuc-SERCaMP (Gaussia luciferase released on ER calcium loss) secretion, thapsigargin, luminescence; series mostly up to 38.4 µM; also: % is scaled to controls: 0 for no effect and ±100 for the full control effect
Summary of the method: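 GLuc-SERCaMP-expressing SH-SY5Y cells, pretreated 16 h with compound, are challenged with thapsigargin to empty ER calcium stores; after 4 h, coelenterazine is added directly to the medium and luminescence is imaged.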

[12] = AP1 Signaling Pathway (AID 357; active = well fitted curve in either direction with a large enough effect, not every such curve was filed as active;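 also: ME-180 reporter cells stimulated with EGF at its EC50 level; % is scaled to controls: 0 for no effect and ±100 for the full control effect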); conditions: ME-180 AP-1-bla reporter, EGF-induced, beta-lactamase ratio, 5 h; at 7.69 µM (top of the series) unless noted
Summary of the method: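 A ratiometric CCF4 readout (405 nm excitation; 460 and 530 nm emission) quantified AP-1-driven beta-lactamase in ME-180 cells after 5 h with compound and EC50 EGF; AC50 values were derived for activators and inhibitors.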

[13] = NFAT Signaling Pathway (AID 444; active = well fitted curve in either direction with a large enough effect, not every such curve was filed as active;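 also: carbachol stimulus at about its EC50 of 1 µM final; % is scaled to controls: 0 for no effect and ±100 for the full control effect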); conditions: Jurkat NFAT-bla M1, carbachol, beta-lactamase ratio, 5 h; at 7.69 µM (top of the series) unless noted
Summary of the method: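 Jurkat cells carrying an NFAT-driven β-lactamase reporter and co-transfected muscarinic M1 receptor were treated with compound plus carbachol (1 uM final, an EC50 level) for 5 h at 37 °C. CCF4 loading followed for 1 h at RT; 460/530 nm ratio gave %activity.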

[14] = Stat Signaling Pathway (AID 446; active = well fitted curve in either direction with a large enough effect, not every such curve was filed as active); conditions: ME-180 SIE beta-lactamase reporter, IL-6 stimulated, 5 h; at 7.69 µM (top of the series) unless noted
Summary of the method: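 ME-180 SIE-bla cells; overnight plating; cpd + IL-6 40 pM, 5 h, 37 C; LiveBLAzer 2.5 h RT; 460/530 nm emission ratio. Normalized to 300 pM IL-6 and 125 nM JAK inhibitor controls.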

[15] = target: Cytochrome P450 3A4 (Homo sapiens) (UniProt P08684); experiment: qHTS Assay for Inhibitors and Substrates of Cytochrome P450 3A4 (AID 884); conditions: recombinant CYP3A4, Luciferin-PPXE luminescence; series mostly up to 57.1 µM; also: potency is read from the fitted curve at half-maximal effect; nearly all actives have a fitted effect of over 50% in size
Summary of the method: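 20 nM human CYP3A4 with 25 uM Luciferin-PPXE (at KM) in 200 mM KPO4, preincubated 10 min with compound; NADPH regeneration started a 60 min RT reaction. Luciferin detected by luminescence, normalized to 57 uM ketoconazole as full inhibition.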

[16] = target: Cytochrome P450 3A4 (Homo sapiens) (UniProt P08684); experiment: qHTS Assay for Activators of Cytochrome P450 3A4 (AID 885); conditions: recombinant CYP3A4, Luciferin-PPXE luminescence, 60 min; series mostly up to 57.1 µM; also: nearly all actives have a fitted effect of over 65% in size
Summary of the method: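 20nM CYP3A4 + 25uM Luciferin-PPXE (=KM), 200mM KPO4; cpd 10 min RT; NADPH regen, 60 min RT; stop w/ detection buffer, 20 min; luminescence. Normalized to 57 uM ketoconazole.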

[17] = target: Dual specificity protein kinase CLK4 (Homo sapiens) (UniProt Q9HAZ1); experiment: qHTS Assay for Inhibitors of CDC-like Kinase 4 (ADP-FP Assay) (AID 1795); conditions: Transcreener ADP fluorescence polarization; series mostly up to 50 µM;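 also: recombinant human CLK4 phosphorylating RS repeat peptide at 1 µM ATP; % is scaled to controls: 0 for no effect and ±100 for the full control effect; nearly all actives have a fitted effect of over 60% in size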
Summary of the method: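 Recombinant Clk4 (6.25 nM) phosphorylated 100 uM RS repeat peptide with 1 uM ATP in 25 mM Tris pH 7.5, 10 mM MgCl2, 0.5 mM EGTA, 2.5 mM DTT, 0.01% Triton X-100 for 1 h. ADP was detected by Transcreener ADP2 competitive fluorescence polarization after 30 min at room temperature.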

[18] = target: Cytochrome P450 2C9 (Homo sapiens) (UniProt P11712); experiment: qHTS Assay for Inhibitors and Substrates of Cytochrome P450 2C9 (AID 883); conditions: recombinant CYP2C9, luciferin-H luminescence, 60 min; series mostly up to 57.1 µM; also: % is scaled to controls: 0 for no effect and ±100 for the full control effect; nearly all actives have a fitted effect of over 60% in size
Summary of the method: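 A luminogenic readout tracked human CYP2C9 (10nM) converting deoxyluciferin (100uM, at KM) in 25mM KPO4 during 60 min at 37C with regenerated NADPH. Values normalized to 57uM sulphaphenazole as complete inhibition.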

[19] = target: Cytochrome P450 2D6 (Homo sapiens) (UniProt P10635); experiment: qHTS Assay for Inhibitors and Substrates of Cytochrome P450 2D6 (AID 891); conditions: recombinant CYP2D6, luciferin-ME EGE luminescence; series mostly up to 57.1 µM; also: potency is read from the fitted curve at half-maximal effect; nearly all actives have a fitted effect of over 60% in size
Summary of the method: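 Human CYP2D6 (5 nM) with 30 uM Luciferin-ME EGE (at Km) in 100 mM KPO4, compound preincubated 10 min, then NADPH regeneration system for 60 min at room temperature. Luciferin read by luminescence; normalized to 1.43 uM quinidine.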

Chain of Lysosomal acid glucosylceramidase (Homo sapiens) (P04062 whole entry, looked up): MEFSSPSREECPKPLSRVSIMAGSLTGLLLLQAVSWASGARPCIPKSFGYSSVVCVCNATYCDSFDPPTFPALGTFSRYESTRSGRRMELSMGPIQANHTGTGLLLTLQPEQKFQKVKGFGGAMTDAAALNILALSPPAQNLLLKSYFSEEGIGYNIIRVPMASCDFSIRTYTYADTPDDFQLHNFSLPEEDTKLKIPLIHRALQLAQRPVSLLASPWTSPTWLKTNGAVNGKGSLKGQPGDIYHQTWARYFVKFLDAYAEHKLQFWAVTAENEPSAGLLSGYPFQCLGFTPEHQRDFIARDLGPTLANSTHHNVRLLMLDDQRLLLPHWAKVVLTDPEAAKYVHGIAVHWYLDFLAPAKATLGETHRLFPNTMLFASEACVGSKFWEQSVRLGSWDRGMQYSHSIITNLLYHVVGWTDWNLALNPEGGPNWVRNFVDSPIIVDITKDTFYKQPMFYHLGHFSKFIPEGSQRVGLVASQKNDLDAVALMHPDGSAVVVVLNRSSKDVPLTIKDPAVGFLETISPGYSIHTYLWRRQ
Chain of 3',5'-cyclic-AMP phosphodiesterase 4B (Homo sapiens) (Q07343 whole entry, looked up): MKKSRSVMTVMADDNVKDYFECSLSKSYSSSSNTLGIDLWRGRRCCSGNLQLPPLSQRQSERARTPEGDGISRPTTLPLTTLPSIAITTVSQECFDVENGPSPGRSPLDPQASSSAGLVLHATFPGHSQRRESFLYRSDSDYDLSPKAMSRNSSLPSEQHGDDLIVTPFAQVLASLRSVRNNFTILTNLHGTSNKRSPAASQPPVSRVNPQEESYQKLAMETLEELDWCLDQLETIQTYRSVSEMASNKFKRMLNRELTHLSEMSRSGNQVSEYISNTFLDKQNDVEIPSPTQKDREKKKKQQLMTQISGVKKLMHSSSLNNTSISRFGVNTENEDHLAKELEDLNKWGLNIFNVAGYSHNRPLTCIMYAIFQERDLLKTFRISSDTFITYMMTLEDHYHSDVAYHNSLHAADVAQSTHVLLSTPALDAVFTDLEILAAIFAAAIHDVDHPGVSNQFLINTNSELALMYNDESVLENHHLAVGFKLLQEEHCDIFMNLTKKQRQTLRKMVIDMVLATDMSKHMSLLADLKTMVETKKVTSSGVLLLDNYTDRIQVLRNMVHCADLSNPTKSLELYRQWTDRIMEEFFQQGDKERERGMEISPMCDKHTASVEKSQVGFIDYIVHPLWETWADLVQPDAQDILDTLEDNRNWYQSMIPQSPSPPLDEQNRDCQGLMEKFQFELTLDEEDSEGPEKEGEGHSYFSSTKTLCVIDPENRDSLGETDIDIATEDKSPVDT
Chain of Ubiquitin carboxyl-terminal hydrolase 1 (Homo sapiens) (O94782 whole entry, looked up): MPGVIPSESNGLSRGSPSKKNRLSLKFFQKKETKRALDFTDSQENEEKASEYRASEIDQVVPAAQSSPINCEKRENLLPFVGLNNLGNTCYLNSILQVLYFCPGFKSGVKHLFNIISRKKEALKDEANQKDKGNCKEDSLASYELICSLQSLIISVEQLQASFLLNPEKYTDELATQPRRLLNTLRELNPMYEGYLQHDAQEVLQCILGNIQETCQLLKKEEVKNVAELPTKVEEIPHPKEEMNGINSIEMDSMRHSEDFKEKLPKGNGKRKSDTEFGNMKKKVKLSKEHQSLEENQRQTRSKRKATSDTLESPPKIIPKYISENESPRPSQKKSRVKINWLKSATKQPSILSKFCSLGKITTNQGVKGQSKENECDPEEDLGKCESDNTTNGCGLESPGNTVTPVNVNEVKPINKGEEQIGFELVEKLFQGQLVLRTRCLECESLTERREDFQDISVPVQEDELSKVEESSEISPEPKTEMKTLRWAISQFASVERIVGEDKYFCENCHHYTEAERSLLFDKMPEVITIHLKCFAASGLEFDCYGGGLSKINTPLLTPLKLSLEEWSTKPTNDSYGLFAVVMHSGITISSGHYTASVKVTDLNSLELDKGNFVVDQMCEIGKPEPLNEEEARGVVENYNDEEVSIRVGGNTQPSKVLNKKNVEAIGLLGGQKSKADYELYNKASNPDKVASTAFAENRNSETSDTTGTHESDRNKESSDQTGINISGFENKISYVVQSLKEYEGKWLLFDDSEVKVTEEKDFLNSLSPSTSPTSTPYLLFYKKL
Chain of Cytochrome P450 1A2 (Homo sapiens) (P05177 whole entry, looked up): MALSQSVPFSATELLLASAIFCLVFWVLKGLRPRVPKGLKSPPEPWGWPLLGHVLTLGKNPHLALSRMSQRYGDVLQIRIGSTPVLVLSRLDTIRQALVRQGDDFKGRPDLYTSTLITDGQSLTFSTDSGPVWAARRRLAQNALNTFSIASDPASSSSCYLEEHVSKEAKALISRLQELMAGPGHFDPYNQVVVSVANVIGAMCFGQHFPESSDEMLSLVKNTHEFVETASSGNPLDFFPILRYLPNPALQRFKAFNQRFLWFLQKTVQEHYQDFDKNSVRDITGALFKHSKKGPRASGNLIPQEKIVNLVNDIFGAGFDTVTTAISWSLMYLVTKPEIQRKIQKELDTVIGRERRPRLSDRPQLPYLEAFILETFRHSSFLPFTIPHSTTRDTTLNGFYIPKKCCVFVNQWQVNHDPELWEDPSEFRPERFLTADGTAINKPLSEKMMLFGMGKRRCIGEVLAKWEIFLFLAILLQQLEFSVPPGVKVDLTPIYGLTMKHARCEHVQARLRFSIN
Chain of Cytochrome P450 3A4 (Homo sapiens) (P08684 whole entry, looked up): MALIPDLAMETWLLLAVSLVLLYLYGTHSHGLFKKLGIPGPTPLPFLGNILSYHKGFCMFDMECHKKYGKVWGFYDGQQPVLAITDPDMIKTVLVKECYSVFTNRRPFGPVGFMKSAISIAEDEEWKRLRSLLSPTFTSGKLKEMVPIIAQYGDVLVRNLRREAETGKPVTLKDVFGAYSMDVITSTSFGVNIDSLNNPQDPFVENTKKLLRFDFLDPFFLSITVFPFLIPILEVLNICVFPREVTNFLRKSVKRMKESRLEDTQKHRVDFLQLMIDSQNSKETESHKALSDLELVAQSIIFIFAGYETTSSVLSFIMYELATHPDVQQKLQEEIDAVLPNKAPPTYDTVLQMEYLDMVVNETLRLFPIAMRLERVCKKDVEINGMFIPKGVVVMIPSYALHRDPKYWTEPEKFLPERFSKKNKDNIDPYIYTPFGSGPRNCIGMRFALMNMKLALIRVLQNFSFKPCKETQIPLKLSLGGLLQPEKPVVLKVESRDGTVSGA
Chain of Dual specificity protein kinase CLK4 (Homo sapiens) (Q9HAZ1 whole entry, looked up): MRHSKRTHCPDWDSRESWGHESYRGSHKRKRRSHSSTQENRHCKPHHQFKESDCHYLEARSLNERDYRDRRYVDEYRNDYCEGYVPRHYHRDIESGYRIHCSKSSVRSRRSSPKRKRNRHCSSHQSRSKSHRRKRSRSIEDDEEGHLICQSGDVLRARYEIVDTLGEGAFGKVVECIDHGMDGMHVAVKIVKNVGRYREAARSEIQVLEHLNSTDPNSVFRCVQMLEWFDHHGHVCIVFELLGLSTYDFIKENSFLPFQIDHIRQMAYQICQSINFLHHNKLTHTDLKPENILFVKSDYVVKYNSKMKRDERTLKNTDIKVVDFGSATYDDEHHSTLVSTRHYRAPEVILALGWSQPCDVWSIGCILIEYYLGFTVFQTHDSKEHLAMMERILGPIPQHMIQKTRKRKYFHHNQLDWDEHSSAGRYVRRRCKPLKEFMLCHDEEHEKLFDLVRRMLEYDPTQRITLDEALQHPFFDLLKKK
Chain of Glucocorticoid receptor (Homo sapiens) (P04150 whole entry, looked up, the tested form may be a part): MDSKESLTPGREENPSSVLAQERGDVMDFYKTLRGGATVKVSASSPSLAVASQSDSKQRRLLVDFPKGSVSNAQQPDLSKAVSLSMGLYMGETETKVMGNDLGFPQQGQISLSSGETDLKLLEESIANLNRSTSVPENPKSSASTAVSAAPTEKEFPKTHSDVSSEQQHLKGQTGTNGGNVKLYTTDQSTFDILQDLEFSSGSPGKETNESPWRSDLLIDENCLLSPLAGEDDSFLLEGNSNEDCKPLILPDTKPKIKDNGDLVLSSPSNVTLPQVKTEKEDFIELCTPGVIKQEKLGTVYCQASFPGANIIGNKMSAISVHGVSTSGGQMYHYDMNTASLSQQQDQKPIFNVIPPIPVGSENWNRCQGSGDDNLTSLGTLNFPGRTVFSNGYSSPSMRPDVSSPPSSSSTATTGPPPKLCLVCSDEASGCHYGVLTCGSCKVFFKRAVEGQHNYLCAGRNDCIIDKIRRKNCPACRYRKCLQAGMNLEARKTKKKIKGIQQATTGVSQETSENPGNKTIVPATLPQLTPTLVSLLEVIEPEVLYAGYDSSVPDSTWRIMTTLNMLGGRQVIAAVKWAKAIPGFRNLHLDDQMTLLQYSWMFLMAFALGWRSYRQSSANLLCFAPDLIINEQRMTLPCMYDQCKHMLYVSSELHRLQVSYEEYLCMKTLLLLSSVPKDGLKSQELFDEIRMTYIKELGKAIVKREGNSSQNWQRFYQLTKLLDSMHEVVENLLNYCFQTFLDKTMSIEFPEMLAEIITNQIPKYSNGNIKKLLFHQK
Chain of Cytochrome P450 2C9 (Homo sapiens) (P11712 whole entry, looked up): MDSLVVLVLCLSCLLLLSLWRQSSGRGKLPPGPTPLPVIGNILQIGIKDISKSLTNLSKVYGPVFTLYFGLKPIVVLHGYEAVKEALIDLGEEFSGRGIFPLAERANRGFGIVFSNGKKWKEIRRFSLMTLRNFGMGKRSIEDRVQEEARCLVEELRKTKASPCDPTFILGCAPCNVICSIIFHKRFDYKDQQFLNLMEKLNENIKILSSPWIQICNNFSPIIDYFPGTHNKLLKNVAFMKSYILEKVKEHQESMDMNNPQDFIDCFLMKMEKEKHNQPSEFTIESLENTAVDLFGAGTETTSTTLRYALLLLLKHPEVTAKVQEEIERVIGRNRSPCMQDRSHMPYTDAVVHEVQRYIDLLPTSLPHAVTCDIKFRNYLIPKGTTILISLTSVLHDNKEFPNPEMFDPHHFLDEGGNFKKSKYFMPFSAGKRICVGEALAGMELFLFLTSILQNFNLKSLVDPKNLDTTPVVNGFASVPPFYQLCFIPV

SMILES | Potency [1] | Potency [2] | Potency [3] [µM] | Potency [4] [µM] | Potency [5] | Potency [6] | Potency [7] | Potency [8] | Potency [9] | Potency [10] | outcome [11] | activity change, negative = inhibition [12] [%] | activity change, negative = inhibition [13] [%] | activity, negative = inhibition [14] [%] | Potency [15] | Potency [16] | Potency [17] | Potency [18] | Potency [19]
CN(C)c1ncc2nc(-c3ccc(Cl)cc3)c(=O)n(-c3ccccc3)c2n1 | > 11.4 µM | 5.01 µM (active) | > 9.22 | > 46 | inactive | 1 µM (active) | 2.51 µM (active) | inactive | inactive | inactive | inactive | – | – | – | – | – | – | – | –
COc1ccc2[nH]cc(CCNc3ccnc(-c4ccc(C(=O)N(C)C)cc4)n3)c2c1 | > 11.4 µM | 12.6 µM (active) | > 46 | > 46 | inactive | inactive | – | inactive | – | inactive | inactive | -14.6 | -3.74 | -20.4 | 3.16 µM (active) | inactive | inactive | – | –
COc1cccc(-c2nccc(NCCc3c[nH]c4ccc(OC)cc34)n2)c1 | 6.96 µM (active) | – | – | > 46 | inactive | – | – | 25.1 µM (active) | 28.2 µM (active) | inactive | inactive | – | -15.8 | -25.8 | – | – | – | – | –
NC(=O)c1ccccc1-c1nc(-n2ccnc2)c2ccccc2n1 | > 11.4 µM | 2.51 µM (active) | > 46 | > 46 | inactive | inactive | – | inactive | – | inactive | inactive | 11.1 | -3.23 | -1.41 | 3.98 µM (active) | inactive | inactive | – | –
COc1cccc(Cn2c(=O)c(-c3cc(F)cc(F)c3)nc3cnc(N4CCOCC4)nc32)c1 | > 11.4 µM | – | > 9.22 | > 46 | inactive | inactive | – | inactive | – | – | inactive | – | 5.53 | 24.5 | – | – | inactive | inactive | –
COc1ccccc1CNc1ncncc1-c1cccc(NS(C)(=O)=O)c1 | – | – | > 46 | > 46 | inactive | inactive | – | inactive | – | inactive | inactive | -18.5 | 22.3 | -7.42 | 0.251 µM (active) | inactive | inactive | – | –
Cc1noc(C)c1-c1nc(NCc2ccccc2)c2ccccc2n1 | > 11.4 µM | – | > 46 | > 46 | inactive | – | – | inactive | – | 6.31 µM (active) | inactive | -3.06 | – | -4.57 | – | – | inactive | – | –
COc1ncc2nc(-c3ccc(Cl)cc3)c(=O)n(CCC#N)c2n1 | > 11.4 µM | – | > 9.22 | > 46 | inactive | inactive | – | inactive | – | inactive | inactive | -9.68 | 3.96 | -4.68 | – | – | inactive | – | –
COc1ccc2[nH]cc(CCNc3ccnc(-c4ccccc4C(F)(F)F)n3)c2c1 | > 11.4 µM | 3.98 µM (active) | > 46 | > 46 | inactive | inactive | – | inactive | – | – | inactive | -10.2 | -1.93 | -14.8 | 2 µM (active) | inactive | inactive | – | –
COc1cccc(Cn2c(=O)c(-c3cn(C)c4ccccc34)nc3cnc(OC)nc32)c1 | > 11.4 µM | 15.8 µM (active) | > 9.22 | > 46 | inactive | inactive | – | inactive | – | inactive | inactive | – | 1.88 | – | 7.94 µM (active) | inactive | inactive | – | –
COc1cccc(Nc2ncc3nc(-c4cccs4)c(=O)n(CCC#N)c3n2)c1 | > 11.4 µM | 2.51 µM (active) | > 9.22 | > 46 | inactive | inactive | – | inactive | – | inactive | inactive | -26.3 | – | – | 6.31 µM (active) | inactive | inactive | – | –
CN(C)C(=O)c1ccc(-c2nccc(NCc3cccs3)n2)cc1 | > 11.4 µM | 15.8 µM (active) | – | > 46 | inactive | inactive | – | inactive | – | inactive | inactive | -0.866 | 3.58 | -7.66 | – | inactive | inactive | – | –
CCNc1ncc2nc(-c3ccccc3)c(=O)n(CCOC)c2n1 | > 11.4 µM | 3.16 µM (active) | > 9.22 | > 46 | inactive | inactive | – | inactive | – | inactive | inactive | 22.2 | 22.8 | – | – | inactive | inactive | – | 3.16 µM (active)
